miR-21 act = qHTS Assay for Modulators of miRNAs and/orActivators of miR-21 | HeLa miR-21 FLuc reporter, luciferase, 48 h | 340,000 tested, under 10 active | Potency, µM (series often up to 38.3 µM), for inactives: at the highest dose activity change, positive = activation, usual class: activators;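 also: % of control where 0% means no effect; miR-21 action dims this reporter so a rising signal means less miR-21 action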
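HeLa miR-21-FLuc reporter line, endogenous miR-21; 2000 cells/well in DMEM/10% FBS; compound titration up to ~40uM final, 48 h, 37 degree Celsius; luciferase detection reagent, 15 min lysis, CCD luminescence.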
ClpP mod = qHTS Assay for Activators of ClpP | purified B. subtilis ClpP, FRET peptide cleavage, 20 min | AID 651965, 2013 | 340,000 tested, 1.9% active | ATP-dependent Clp protease proteolytic subunit (Bacillus subtilis (strain 168)), P80244 | Potency, µM (top dose mostly 57.5 µM), inactives show at the highest dose activity change, negative = active; active = well fitted falling curve with a large enough effect; inconclusive = small, poorly fitted or top-dose-only effect; inactive = no such curve, though single readings can be large or run the other way; also: potency is read from the fitted curve at half-maximal effect; the source files actives as falling curves though it sought activators and does not explain the sign; nearly all actives have a fitted effect of over 65% in size
Target sequence (P80244 whole entry, looked up): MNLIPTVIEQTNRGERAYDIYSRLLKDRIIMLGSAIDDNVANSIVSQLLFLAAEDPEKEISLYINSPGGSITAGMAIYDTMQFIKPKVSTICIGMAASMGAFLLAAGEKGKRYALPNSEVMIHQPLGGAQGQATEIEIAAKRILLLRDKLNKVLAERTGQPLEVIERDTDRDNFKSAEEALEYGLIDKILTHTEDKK
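Buffer: 100 mM Tris/HCl pH8, 100 mM KCl, 0.05% low protease BSA, 2.5% glycerol, 0.01% Tween-20. ClpP 10 microg/mL final; 20 min RT; delta FRET normalized to ADEP and DMSO controls.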
TCR activator = Activators of T cell receptors: qHTS campaign; primary human leukocytes, anti-CD3, IL-2 HTRF, 48 h; Potency, µM (doses to about 9.22 µM), for the others: at the top dose activation of IL-2 secretion, actives largely listed as activators; 330,000 tested, under 10 active; also: % of control where 0% means no effect
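Activity was scored as IL-2 release from primary human leukocytes given only a TCR signal (a-CD3 beads) plus compound for 48 hr. Detection used a two-antibody HTRF format read at 665nm.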
Nrf2 ARE act = qHTS of Nrf2 Activators | 410,000 tested, 0.31% active | Potency, µM (highest dose often 46.1 µM), without a hit: at the top dose activation, hits mostly activators | AREc32 ARE-luciferase reporter (MCF7-derived line), luminescence, 24 h; also: potency is read from the fitted curve at half-maximal effect; % of control where 0% means no effect; nearly all actives have a fitted effect of over 65% in size
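Luminescent ARE reporter assay in AREc32_Fluc cells: overnight plating at 37 deg C, 24 hr compound incubation, Steady-Glo added, 30 min RT before reading.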
A549 viability = Nrf2 qHTS screen for inhibitors: counterscreen for cytotoxicity | AID 504648, 2011 | A549 ARE-Fluc cells, CellTiter-Fluor viability, 18-24 h | Potency, µM (doses to about 46 µM), without a hit: at the highest dose activity change, negative = cytotoxicity, usual class: inhibitors | 390,000 tested, 0.16% active; also: potency is read from the fitted curve at half-maximal effect; % is scaled to controls: 0 for no effect and ±100 for the full control effect
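A549 ARE_Fluc cells in 5% FBS OPTI-MEM were exposed to compounds in concentration-response for 18-24 h at 37 deg C. Viability was read by CellTiter-Fluor fluorescence (Ex 405/Em 525) after 30 min, before the luciferase read.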
Nrf2 block = Nrf2 qHTS screen for inhibitors. A549 ARE-Fluc reporter, luciferase luminescence, 18-24 h. Potency, µM (top dose mostly 46 µM), for inactives: top-dose activity change, negative = inhibition, most hits filed as inhibitors. 360,000 tested, 2.1% active; also: potency is read from the fitted curve at half-maximal effect; % is scaled to controls: 0 for no effect and ±100 for the full control effect; nearly all actives have a fitted effect of over 60% in size
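A549 ARE_Fluc cells, 5000/well, 5% FBS OPTI-MEM; compounds in dose-response, 18-24 h at 37 °C/5% CO2; CellTiter-Fluor viability read (Ex 405/Em 525), then BugLite luciferase luminescence = Nrf2 activity.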
* hit, by the source's call; ? = inconclusive; / = not tested or not shown; [ ] = remark or other dose. This is a sample that favours compounds with a hit; in the whole collection about 3.7% have one here. Unless noted, calls follow the shape of the dose curve; as a rule, active = well fitted curve in the direction sought with a large enough effect; inconclusive = small, poorly fitted or top-dose-only effect, or another doubt; inactive = no such curve, though single readings can be large; an effect the other way counts as inactive or inconclusive.

SMILES	miR-21 act	ClpP mod	TCR activator	Nrf2 ARE act	A549 viability	Nrf2 block
Cc1ccc(C(=O)NCc2cccnc2)cc1S(=O)(=O)N1CCCCCC1	0.8%	-0.5%	2.8%	0.1%	-4.3%	8.2µM*
O=C(c1ccccc1)N1CCc2cc(CNS(=O)(=O)c3ccccc3Cl)ccc21	20.2%	1.9%	/	0.6%	-14.4%	/
Cc1ccc(-c2[nH]n3c(=O)c4c(nc3c2C)CCCC4)cc1	-20.0%	?	0.6%	1.0%	-2.1%	5.9%
COc1ccccc1N1CCN(S(=O)(=O)c2ccc(-c3ccc(=O)[nH]n3)o2)CC1	0.5%	0.2%	8.5%	2.1%	7.5%	0.6%
O=C(Nc1cc(Sc2ccccn2)cc([N+](=O)[O-])c1)c1cccc(F)c1	19.8%	1.0%	0.9%[46.1 µM]	6.1%	-8.8%	18.4µM*
O=C1c2cccc3cccc(c23)C(=O)N1CCCN(C(=O)c1cccs1)c1cccc(F)c1	-7.9%	-11.5%	-1.4%[46.1 µM]	3.16µM*	0.4%	?
CS(=O)(=O)Nc1ccc(C2=NN(C(=O)C3CCCCC3)C(c3cccs3)C2)cc1 (stereo unspecified)	0.3%	35.3%	12.5%[46.1 µM]	6.5%	-13.1%	23.1µM*
COc1ccc(/C=C2/CCc3ccccc3C2=O)cc1OC	-62.1%	0.5%	6.2%[46.1 µM]	?	-9.4%	23.1µM*
CCN(CC)C(=O)Cn1cc(C(=O)C(=O)NCC2COc3ccccc3O2)c2ccccc21 (stereo unspecified)	-9.0%	20µM*	13.3%	0.1%	-4.1%	8.0%
Cc1ccc(C(=O)Nc2cccc(S(=O)(=O)N3CCCCC3)c2)cc1S(=O)(=O)N1CCOCC1	/	-2.4%	3.7%	-0.2%	-6.5%	7.31µM*
CCOC(=O)c1c(C)nc2sc3c(=O)n(-c4ccc(C)cc4)cnc3c2c1-c1ccc(OC)cc1	-0.8%	-1.5%	-2.5%	-0.1%	-5.2%	-6.9%
COc1ccc(Cc2nc3ccc(C(=O)NCc4cc(C)no4)cc3o2)cc1	-45.7%	-2.1%	4.0%	2.7%	0.6%	?
O=C(Nc1nc(-c2ccccn2)cs1)c1ccccc1-n1cnnn1	?	-0.2%	9.5%	-0.6%	-18.7%	5.8µM*
Cc1ccc(CNC(=O)c2ccc(N3CCC4(CC3)CC(c3ccccc3)=NO4)c(N)c2)cc1	-0.2%	8.91µM*	4.5%	-0.2%	-12.1%	?
O=C(NC12CC3CC(CC(C3)C1)C2)c1ccc(-c2ccc(Cl)cc2)o1	-49.1%	31.6µM*	-9.0%[46.1 µM]	0.1%	-4.0%	?
COC(=O)c1nn(-c2ccc3c(c2)CCN3C(C)=O)cc1O	?	7.08µM*	-0.1%	-2.6%	14.6%	?
COc1cc(C2C=C(Nc3ccccc3)C(=O)N2c2ccccc2)ccc1O (stereo unspecified)	-35.9%	-25.0%	-1.8%[46.1 µM]	3.1%	?	18.4µM*
CCN(CC)C(=O)Cn1cc(C(=O)C(=O)NCCc2c[nH]c3ccccc23)c2ccccc21	3.7%	-2.7%	2.9%	-0.5%	-21.8%	?
O=C(Cc1ccc(Cl)cc1)Nc1nnc2n1CCS2	-3.9%	-0.4%	/	-1.1%	-0.4%	/
CC1(C)CC(N2CCCC2)=CC(=[N+]2CCCCCC2)C1	?	-3.2%	11.5%	-0.8%	-22.8%	-19.8%
C/C(=C\C(=S)Nc1ccccc1)Nc1cccc2ccccc12	-23.9%	?	7.0%[46.1 µM]	12.7%	4.9%	5.5%
CCCOc1ccc(N/C=C/C(=O)c2cc(OC)c(OC)c(OC)c2)cc1	5.8%	0.2%	-2.1%	0.4%	-3.1%	3.3%
Fc1ccccc1-c1nc(N2CCN(c3cccc(Cl)c3)CC2)c2ccccc2n1	8.8%	31.6µM*	/	5.0%	-0.6%	-25.0%
COc1ccc(S(=O)(=O)N(C)C[C@H]2Oc3ccc(NC(=O)Nc4ccc(C(F)(F)F)cc4)cc3C(=O)N([C@H](C)CO)C[C@@H]2C)cc1	/	-3.7%	3.3%	0.4%	?	23.1µM*
